# PubChem BioAssay
# “And” between values parts separate entries of the source, which are not always exact repeats. Identical values can stand only once. Results filed as inconclusive are left out. The source made the active and inactive calls.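 Rule for the calls, unless noted: active = normalized viability below 100% at a tested concentration; inactive = the rest.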
# What was measured:
# [1] = tested on: Aerobactin synthetase IucA (Klebsiella pneumoniae); experiment: IucA aerobactin synthetase inhibitors, biochemical, Tocris library, absorbance (AID 1345561; call rule not given here;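 note: 100% = enzyme without compound and 0% = no enzyme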); details: purified IucA enzyme assay, absorbance (OD) read-out; stronger effect = lower value;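 tested at 8 µM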
# [2] = growth inhibition of DIPG glioma cells, dose response, cell-based, SU-DIPG-XVII, MIPE5.0, CellTiter-Glo, qHTS (AID 1347060; cut-off not given, nearly all actives have AC50 up to about 26 µM;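 for AC50: cells exposed to compound for 48 hours before viability readout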); details: SU-DIPG-XVII viability, CellTiter-Glo ATP luminescence
# [3] = growth inhibition of DIPG glioma cells, dose response, cell-based, SU-DIPG-XIII, MIPE4.0, CellTiter-Glo, qHTS (AID 1347061; cut-off not given, nearly all actives have AC50 up to about 37 µM;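 note: cells exposed to compound for 48 hours before readout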); details: SU-DIPG-XIII viability, CellTiter-Glo ATP luminescence
# [4] = growth inhibition of DIPG glioma cells, dose response, cell-based, SU-DIPG-IV, MIPE4.0, CellTiter-Glo, qHTS (AID 1347063; cut-off not given, nearly all actives have AC50 up to about 30 µM;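 note: compound exposure lasted 48 hours before the viability readout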); details: SU-DIPG-IV viability, CellTiter-Glo ATP luminescence
# [5] = growth inhibition of DIPG glioma cells, dose response, cell-based, SU-DIPG-XIII, MIPE5.0, CellTiter-Glo, qHTS (AID 1347064; cut-off not given, nearly all actives have AC50 up to about 23 µM;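 for AC50: cells exposed to compound for 48 hours before the viability read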); details: SU-DIPG-XIII viability, CellTiter-Glo ATP luminescence
# [6] = SU-DIPG-VI glioma cell viability, MIPE4.0 library, CellTiter-Glo luminescence, qHTS (AID 1347066; cut-off not given, nearly all actives have AC50 up to about 30 µM;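 note: cells exposed to compound for 48 hours before readout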); details: CellTiter-Glo ATP luminescence
# [7] = JHH-DIPG-1 glioma cell viability, MIPE5.0 library, CellTiter-Glo luminescence, qHTS (AID 1347067; cut-off not given, nearly all actives have AC50 up to about 26 µM;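 note: cells exposed to compound for 48 hours before readout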); details: JHH-DIPG-1 glioma viability, CellTiter-Glo ATP luminescence
# [8] = SU-DIPG-XXV glioma cell viability, MIPE5.0 library, qHTS (AID 1347068; cut-off not given, nearly all actives have IC50 up to about 30 µM)
# [9] = sensitizers of A549 cells to miR-34 induction, primary screen, imaging, A549 dox-inducible miR-34, nuclei and caspase counts (AID 1347080;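 active = compounds whose cell count with miR-34 switched on is under 0.7 times the count with it off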); details: A549 miR-34 inducible, Hoechst nuclei count, 48 h
# [10] = modifiers of HSF1 nuclear foci, imaging, Selleck Cancer Library (AID 1347162; in the data active = plate-normalised HSF1 focus index below about 0.46); details: human cells, at 10 µM; SSMD: measured here: HSF1 foci SSMD mean; cell count: measured here: cell number; plate-normalised HSF1 focus index: stronger effect = lower value
# [11] = survival rescue of mitochondrial mutant cells in low glucose, primary screen, MELAS cybrids, Rieske KO mouse fibroblasts, CellTiter-Glo (AID 1508586;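 active = mean z-score across replicates of 1.96 or higher in either the MELAS or the Rieske mutant cell line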;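 note: z relative to plate mean and SD of compound and empty wells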)
# [12] = viability rescue of complex I mutant cybrids, primary screen, cell-based, galactose medium, ATP luminescence (AID 1645843;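 active = z-score of at least 1.8 in each of two replicates, scored against plate mean and spread of sample wells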;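 note: positive z means more ATP and so rescue of galactose-driven cybrid death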); details: complex I mutant cybrid cells, 72 h, stronger effect = higher value
# [13] = liver-stage malaria parasite growth inhibition, primary screen, cell-based, HepG2, luciferase luminescence, HepG2 viability (AID 624349; in the data active = parasite load remaining mostly below about 12%, no sharp cut-off; inactive = mostly above about 10%;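 note: 100% = mean of DMSO negative control wells on the same plate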); details: P. berghei liver stage in HepG2, luciferase luminescence, concentration not given here; parasite load remaining: stronger effect = lower value; viability: measured here: HepG2 viability without parasites
# [14] = growth inhibition of DIPG glioma cells, dose response, cell-based, JHH-DIPG-1, MIPE4.0, CellTiter-Glo, qHTS (AID 1347062; cut-off not given, nearly all actives have AC50 up to about 27 µM;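 for AC50: cells exposed to compound for two days before readout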); details: JHH-DIPG-1 viability, CellTiter-Glo ATP luminescence
# [15] = viability loss in pontine glioma line – cell-based, SU-DIPG-XXV, MIPE5.0, CellTiter-Glo, qHTS, dose response (AID 1347065; cut-off not given, nearly all actives have AC50 up to about 26 µM;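 note: cells exposed to compound for 48 hours before ATP readout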); details: CellTiter-Glo ATP luminescence
# [16] = ovarian cancer cell viability with rucaparib, profiling panel, oncology-focused library, rucaparib conditional (AID 1508598); details: patient-derived ovarian cancer cells, CellTiter-Glo viability, 144 h, stronger effect = lower value
# [17] = stronger effect = lower value, cell number ratio, induced over uninduced
# [18] = measured here: relative caspase fold change +Dox/-Dox
# [19] = measured here: total cells with miR-34 induction, stronger effect = lower value
# [20] = measured here: total cells without miR-34 induction
# [21] = MELAS cybrid survival, CellTiter-Glo 48 h, stronger effect = higher value
# [22] = Rieske KO mouse fibroblast survival, CellTiter-Glo 72 h
structure (smiles),measurement,setting,value
CCN(CC)CCCC(C)Nc1nc(C)cc(Nc2ccc3nc(C)cc(N)c3c2)n1 (stereo unspecified),remaining activity,[1],104% (inactive)
same,outcome,[2],inactive
same,outcome,[3],inactive
same,outcome,[4],inactive
same,outcome,[5],inactive
same,outcome,[6],inactive
same,outcome,[7],inactive
same,outcome,[8],inactive
same,fold change,[9]; [17],0.97 (inactive) and 0.925 (inactive)
same,fold change,[9]; [18],0.421 and 1.06
same,cell count,[9]; [19],7920 and 8660
same,cell count,[9]; [20],8160 and 9370
same,SSMD,[10],3.48
same,cell count,[10],7010
same,plate-normalised HSF1 focus index,[10],1.21 (inactive)
same,z-score,[11]; [21],-0.488 (inactive)
same,z-score,[11]; [22],-2.27
same,z-score,[12],2.71 (active)
COc1nccc(-c2c(-c3ccc(F)cc3)ncn2C2CCC(O)CC2)n1 (stereo unspecified),parasite load remaining,[13],41% (inactive)
same,viability,[13],82.3%
same,remaining activity,[1],92.5% (inactive)
same,outcome,[2],inactive
same,outcome,[3],inactive
same,outcome,[14],inactive
same,outcome,[4],inactive
same,outcome,[6],inactive
same,outcome,[7],inactive
same,outcome,[8],inactive
same,fold change,[9]; [17],0.979 (inactive)
same,fold change,[9]; [18],0.79
same,cell count,[9]; [19],6910
same,cell count,[9]; [20],7050
same,z-score,[12],0.59 (inactive)
N[C@H](CSC(c1ccccc1)(c1ccccc1)c1ccccc1)C(=O)O,remaining activity,[1],104% (inactive)
same,outcome,[2],inactive
same,outcome,[3],inactive
same,outcome,[14],inactive
same,outcome,[5],inactive
same,outcome,[6],inactive
same,outcome,[8],inactive
same,fold change,[9]; [17],0.901 (inactive)
same,fold change,[9]; [18],1.4
same,cell count,[9]; [19],7800
same,cell count,[9]; [20],8660
same,z-score,[12],0.555 (inactive)
O=C(O)c1ccc(-c2c[nH]c3ncc(-c4ccccc4)cc23)cc1C1CCCC1,remaining activity,[1],108% (inactive)
same,outcome,[2],inactive
same,outcome,[14],inactive
same,AC50,[4],0.372 µM (active)
same,outcome,[5],inactive
same,outcome,[15],inactive
same,outcome,[7],inactive
same,fold change,[9]; [17],0.863 (inactive) and 0.894 (inactive)
same,fold change,[9]; [18],0.684 and 1.96
same,cell count,[9]; [19],2990 and 4050
same,cell count,[9]; [20],3460 and 4530
same,SSMD,[10],1.9
same,cell count,[10],6900
same,plate-normalised HSF1 focus index,[10],1.11 (inactive)
same,z-score,[11]; [21],-0.208 (inactive)
same,z-score,[11]; [22],-2.05
same,viability,"[16]; at 0.000305 µM, OCI-C5x cells, with rucaparib 10 µM, 100% = cells with rucaparib alone",113% (inactive)
same,viability,"[16]; at 0.000305 µM, OCI-C5x cells, without rucaparib",105% (inactive)
same,viability,"[16]; at 0.000305 µM, OCI-P5x cells, with rucaparib 20 µM, 100% = cells with rucaparib alone",85.9% (active)
same,viability,"[16]; at 0.000305 µM, OCI-P5x cells, without rucaparib",89.5% (active)
same,viability,"[16]; at 0.00122 µM, OCI-C5x cells, with rucaparib 10 µM, 100% = cells with rucaparib alone",106% (inactive)
same,viability,"[16]; at 0.00122 µM, OCI-C5x cells, without rucaparib",118% (inactive)
same,viability,"[16]; at 0.00122 µM, OCI-P5x cells, with rucaparib 20 µM, 100% = cells with rucaparib alone",90% (active)
same,viability,"[16]; at 0.00122 µM, OCI-P5x cells, without rucaparib",99.6% (active)
same,viability,"[16]; at 0.00488 µM, OCI-C5x cells, with rucaparib 10 µM, 100% = cells with rucaparib alone",112% (inactive)
same,viability,"[16]; at 0.00488 µM, OCI-C5x cells, without rucaparib",120% (inactive)
same,viability,"[16]; at 0.00488 µM, OCI-P5x cells, with rucaparib 20 µM, 100% = cells with rucaparib alone",101% (inactive)
same,viability,"[16]; at 0.00488 µM, OCI-P5x cells, without rucaparib",100% (inactive)
same,viability,"[16]; at 0.0195 µM, OCI-C5x cells, with rucaparib 10 µM, 100% = cells with rucaparib alone",118% (inactive)
same,viability,"[16]; at 0.0195 µM, OCI-C5x cells, without rucaparib",115% (inactive)
same,viability,"[16]; at 0.0195 µM, OCI-P5x cells, with rucaparib 20 µM, 100% = cells with rucaparib alone",97.8% (active)
same,viability,"[16]; at 0.0195 µM, OCI-P5x cells, without rucaparib",103% (inactive)
same,viability,"[16]; at 0.0781 µM, OCI-C5x cells, with rucaparib 10 µM, 100% = cells with rucaparib alone",95.5% (active)
same,viability,"[16]; at 0.0781 µM, OCI-C5x cells, without rucaparib",112% (inactive)
same,viability,"[16]; at 0.0781 µM, OCI-P5x cells, with rucaparib 20 µM, 100% = cells with rucaparib alone",95.2% (active)
same,viability,"[16]; at 0.0781 µM, OCI-P5x cells, without rucaparib",103% (inactive)
same,viability,"[16]; at 0.313 µM, OCI-C5x cells, with rucaparib 10 µM, 100% = cells with rucaparib alone",91.3% (active)
same,viability,"[16]; at 0.313 µM, OCI-C5x cells, without rucaparib",116% (inactive)
same,viability,"[16]; at 0.313 µM, OCI-P5x cells, with rucaparib 20 µM, 100% = cells with rucaparib alone",102% (inactive)
same,viability,"[16]; at 0.313 µM, OCI-P5x cells, without rucaparib",102% (inactive)
same,viability,"[16]; at 1.25 µM, OCI-C5x cells, with rucaparib 10 µM, 100% = cells with rucaparib alone",88.1% (active)
same,viability,"[16]; at 1.25 µM, OCI-C5x cells, without rucaparib",105% (inactive)
same,viability,"[16]; at 1.25 µM, OCI-P5x cells, with rucaparib 20 µM, 100% = cells with rucaparib alone",93.8% (active)
same,viability,"[16]; at 1.25 µM, OCI-P5x cells, without rucaparib",93.3% (active)
same,viability,"[16]; at 5 µM, OCI-C5x cells, with rucaparib 10 µM, 100% = cells with rucaparib alone",65.2% (active)
same,viability,"[16]; at 5 µM, OCI-C5x cells, without rucaparib",60.5% (active)
same,viability,"[16]; at 5 µM, OCI-P5x cells, with rucaparib 20 µM, 100% = cells with rucaparib alone",92.6% (active)
same,viability,"[16]; at 5 µM, OCI-P5x cells, without rucaparib",75.8% (active)
same,z-score,[12],0.065 (inactive)
CN1C(=O)C(Cc2c[nH]c3ccccc23)NC1=S (stereo unspecified),parasite load remaining,[13],48.6% (inactive)
same,viability,[13],96.5%
same,remaining activity,[1],89.8% (inactive)
same,outcome,[2],inactive
same,outcome,[3],inactive
same,outcome,[14],inactive
same,outcome,[5],inactive
same,outcome,[15],inactive
same,outcome,[6],inactive
same,outcome,[7],inactive
same,outcome,[8],inactive
same,fold change,[9]; [17],0.887 (inactive) and 0.965 (inactive)
same,fold change,[9]; [18],0.523 and 1.02
same,cell count,[9]; [19],7790 and 8210
same,cell count,[9]; [20],8780 and 8510
same,SSMD,[10],1.64
same,cell count,[10],7350
same,plate-normalised HSF1 focus index,[10],1.1 (inactive)
same,z-score,[11]; [21],-0.333 (inactive)
same,z-score,[11]; [22],0.34
same,z-score,[12],0.03 (inactive)
O=C(O)CCc1ccc(NCc2cccc(Oc3ccccc3)c2)cc1,remaining activity,[1],92.7% (inactive)
same,outcome,[2],inactive
same,outcome,[3],inactive
same,outcome,[14],inactive
same,outcome,[4],inactive
same,outcome,[5],inactive
same,outcome,[15],inactive
same,outcome,[6],inactive
same,outcome,[7],inactive
same,outcome,[8],inactive
same,SSMD,[10],3.5
same,cell count,[10],6830
same,plate-normalised HSF1 focus index,[10],1.21 (inactive)
same,z-score,[11]; [21],-0.374 (inactive)
same,z-score,[11]; [22],0.82
same,z-score,[12],0.215 (inactive) and -0.155 (inactive)
Oc1ccc2ccccc2c1SSc1c(O)ccc2ccccc12,parasite load remaining,[13],35.3% (inactive)
same,viability,[13],87.1%
same,remaining activity,[1],112% (inactive)
same,AC50,[2],14.8 µM (active)
same,AC50,[14],23.5 µM (active)
same,AC50,[4],18.7 µM (active)
same,AC50,[5],14.8 µM (active)
same,AC50,[15],11.8 µM (active)
same,AC50,[6],23.5 µM (active)
same,AC50,[7],10.5 µM (active)
same,outcome,[8],inactive
same,fold change,[9]; [17],0.974 (inactive) and 0.952 (inactive) and 0.85 (inactive)
same,fold change,[9]; [18],1 and 0.368 and 2.34
same,cell count,[9]; [19],7700 and 7960 and 7720
same,cell count,[9]; [20],7910 and 8360 and 9070
same,z-score,[11]; [21],2.05 (active)
same,z-score,[11]; [22],-0.0374
same,z-score,[12],-1.38 (inactive) and -0.86 (inactive)
COc1cccc(-c2cc(=O)c3ccccc3o2)c1N,parasite load remaining,[13],29.3% (inactive)
same,viability,[13],68.4%
same,remaining activity,[1],102% (inactive)
same,outcome,[2],inactive
same,outcome,[3],inactive
same,outcome,[14],inactive
same,outcome,[5],inactive
same,outcome,[15],inactive
same,outcome,[8],inactive
same,z-score,[11]; [21],-0.498 (inactive)
same,z-score,[11]; [22],1.33
same,z-score,[12],-0.045 (inactive) and 0.145 (inactive)
